Shown are actives, neighbours in structure and some others; about 0.32% of the full set was active somewhere.
Menin MLL FP TR: menin-MLL binding inhibition, Texas Red mutant peptide | AID 1768 | Menin + Texas Red MLL mutant peptide, fluorescence polarization | Potency, µM (series often up to 61.6 µM), for inactives: top-dose FP activity change, negative = inhibition, most hits filed as inhibitors | actives 0.23% (n = 270,000) | O00255; active = well fitted inhibition curve with a large enough effect in the polarisation, with a control signal flat, not every such curve was filed as active; inconclusive = small, poorly fitted or top-dose-only effect, or effect the other way, or a change in a side signal; inactive = no such curve, though single readings can be large or run the other way; the % refers to the polarisation; note: potency is the fitted concentration of half-maximal effect; % of control where 0% means no effect
TRPV1 potentiator: potentiators of human vanilloid receptor 1 (TRPV1) | TRPV1-expressing cells, Fluo-8 calcium influx, capsaicin EC20 potentiation | AID 540277 | potentiation, % at 8.33 µM | Q8NER1 | actives 0.02% (n = 320,000); in the data active = potentiation above about 80%; inconclusive = between about 30% and that limit; note: 0% is about no effect
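TRPV1-expressing cells were cultured overnight at 35.5C and loaded with Fluo-8 calcium dye for 40 to 90 min at room temperature. After a 10 s baseline, compound was added and calcium influx was read kinetically for 3 min (ex 480/em 520 nm).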
CXXC DNA block: inhibitors of human MLL CXXC domain-DNA interaction | Q03164 | MLL-CXXC / FITC-HOXA9 DNA fluorescence polarization | Potency, µM (highest dose often 115 µM), inactives show at the highest dose activity change, negative = inhibition, most hits filed as inhibitors | actives 0.037% (n = 290,000) | AID 2662; active = well fitted inhibition curve with a large enough effect in the polarisation, with a control signal flat, not every such curve was filed as active; inconclusive = small, poorly fitted or top-dose-only effect, or effect the other way, or a change in a side signal; inactive = no such curve, though single readings can be large or run the other way; the % refers to the polarisation; note: potency is the fitted concentration of half-maximal effect
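Steps: dispense CXXC domain solution (7 uM) → pin compounds or unlabeled HOX-A9 DNA control → 5 min ambient → add FLSN-HOX-A9 solution (50 nM) → spin → 30 min ambient → fluorescence polarization. Tris pH 7.5/NaCl/DTT/BSA buffer.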
TRPV1 ag: human TRPV1 agonism; Q8NER1; TRPV1-expressing cells, Fluo-8 calcium influx, agonist mode; activation, % at 8.33 µM; actives 0.19% (n = 320,000); in the data active = activation above about 80%; inconclusive = between about 30% and that limit; note: 0% is about no effect
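Fluo-8 calcium influx in TRPV1-expressing cells, kinetic read (ex 480/em 520 nm). Compound added and read 3 min for agonist activity, followed by capsaicin at EC20 final and 2 min further read for enhancement.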
Menin MLL FP FL: menin-MLL binding inhibition, fluorescein peptide; Fluorescence polarization, fluorescein-MLL peptide displacement from menin; FP activity change, % at 61.4 µM; 290,000 tested, under 10 active; active = well fitted curve in the direction sought with a large enough effect in the polarisation, not every such curve was filed as active; inconclusive = small, poorly fitted or top-dose-only effect, or effect the other way, or a change in a side signal; inactive = no such curve, though single readings can be large or run the other way; the % refers to the polarisation; note: % of control where 0% means no effect
Numbers without * were called inactive; ? = inconclusive; . = no result given; [ ] = dose if it differs, or a comment.

SMILES	Menin MLL FP TR	TRPV1 potentiator	CXXC DNA block	TRPV1 ag	Menin MLL FP FL
O=C(Nc1nc(-c2ccc(S(=O)(=O)N3CCCCCC3)cc2)cs1)c1cccs1	22µM*	18	25%	14	4
O=C(NCc1ccccn1)c1cc2ccccn2n1	-1%[11.7 µM]	.	-5%	.	-5
CCCCCCCCCCCCCCCCOC[C@H](COP(=O)([O-])OCC[N+](C)(C)C)OC(=O)CCCCCCCC(=O)O	-8%	.	.	.	-2
CC(C)CC(=O)OC1C(N2CCOCC2)c2c(ccc(/C=C/C(=O)N3CCOCC3)c2O)OC1(C)C (configuration not stated)	?	-2	-1%	81*	0
Cc1ccc(S(=O)(=O)NC2CCCCCCC2)cc1	-10%	8	-6%	2	-2
COc1cc2c(cc1OC)CN(C(=O)/C=C/c1cc(OC)c(OC)c(OC)c1)CC2	10µM*	8	?	5	0
N=c1oc2c3c4c(cc2cc1C(=O)Nc1ccccc1)CCCN4CCC3	-7%	11	?	84*	?
O=C(CCNC(=O)c1ccccc1)OCC(=O)c1cccc(Cl)c1	1%	-9	4%	8	3
Cc1ccccc1NC(=O)c1cc2ccccc2o1	11%	8	0%	?	0
CNc1ncc(C(=O)c2ccc(Cl)c(Cl)c2)s1	4%	-13	8%	15	0
OCC1=C[C@@H](O)[C@@H]2C=CO[C@@H](OC3O[C@H](CO)[C@@H](O)[C@H](O)[C@H]3O)[C@H]12 (some centres not stated)	15%	.	.	.	0
COC(=O)[C@H](CC(C)C)NC(=O)c1ccc(NC[C@@H](N)CS)cc1-c1cccc2ccccc12	-27%	.	.	.	0
C[C@H](NC(=O)[C@@H](N)Cc1ccc(O)cc1)C(=O)NCC(=O)N[C@H]1CSSC[C@@H](C(=O)O)NC(=O)[C@H](CO)NC(=O)[C@H]([C@@H](C)O)NC(=O)[C@H](Cc2ccccc2)NC(=O)[C@H]([C@@H](C)O)NC(=O)[C@H](CCCCN)NC(=O)[C@@H](Cc2c[nH]c3ccccc23)NC(=O)[C@H](Cc2ccccc2)NC(=O)[C@H](Cc2ccccc2)NC(=O)[C@H](CC(N)=O)NC(=O)[C@H](CCCCN)NC1=O	2%	.	.	.	1
Cc1ccc2nc(NC(=O)c3cccc(-c4cc5ccccc5oc4=O)c3)sc2c1	22µM*	0	13%	-1	0
C/C(=N\Nc1ncnc2sc(C)c(C)c12)c1ccccn1	3%	7	?	88*	?
O=C(Cc1ccccc1)Nc1nnc(-c2cccs2)s1	-5%	-21	21%	-4	6
CCn1cc(C(=O)NCCc2ccccc2)c(=O)c2cc(S(=O)(=O)N3CCCC3)ccc21	0%	0	-2%	96*	-1
CCN(CC)c1ccc(NC(=O)c2cc3ccccc3o2)c(C)c1	0%	-17	6%	83*	1
CC(C)c1ccc(NC2CCCN(C(=O)c3ccnc(Cl)c3)C2)cc1 (configuration not stated)	2%	-12	-1%	91*	0
O=C(Nc1ccccc1)C1C(c2ccccc2)C1(Cl)Cl (configuration not stated)	16%	-31	-8%	84*	6
CSCC[C@@H]1NC(=O)[C@@H](NC(=O)[C@H](CCCNC(=N)N)NC(=O)[C@H](CC(C)C)NC(=O)[C@H](CCSC)NC(=O)[C@H](CC(=O)O)NC(=O)[C@H](Cc2ccccc2)NC(=O)[C@@H](N)CC(=O)O)CSSC[C@@H](C(=O)N[C@@H](Cc2c[nH]c3ccccc23)C(=O)N[C@@H](CCC(N)=O)C(=O)N[C@@H](Cc2ccc(O)cc2)C(=O)O)NC(=O)[C@@H]2CCCN2C(=O)[C@H](CCCNC(=N)N)NC(=O)[C@H](Cc2ccccc2)NC(=O)[C@H](C(C)C)NC(=O)[C@H](CCCNC(=N)N)NC(=O)CNC(=O)[C@H](CC(C)C)NC1=O	-3%	.	.	.	0
CN(C)C(=O)NC1CCCCCCC1	1%	.	.	.	4
COC(=O)C1=C(C(=O)OC)[C@@H]2N(C)c3ccccc3[C@@]23C[C@@H](C(=O)OC)N(S(=O)(=O)c2ccc(C(F)(F)F)cc2)C3=N1	0%[11.7 µM]	.	.	.	-3[11.7 µM]
NC(=O)[C@@H]1CCCN1C(=O)C(Cc1cnc[nH]1)NC(=O)C1CCC(=O)N1 (some centres not stated)	1%	.	.	.	0
O=C(Nc1nc(-c2ccccc2)cs1)c1ccc(Br)o1	-30%	-10	31%	88*	5
Cc1cc(N/N=C/c2ccccc2)nc(N2CCOCC2)n1	.	-13	-2%	86*	0
